Here are results for seven molecules from PubChem BioAssay (Tox21).

Values without a mark were called inactive. Inconclusive results are not listed. The source made the active and inactive calls. Unless noted, the call rests on the fitted dose curve; in most records, active means well fitted curve in the direction sought with a large enough effect in the repeat runs; inconclusive means weak or mixed curves; inactive means no such curve, though single readings can be large; an effect the other way counts as inactive or inconclusive.

A short description of experiment [1]: qHTS assay to test for compound auto fluorescence at 535 nm (green) in HEK293 cells (AID 720680). On the technique in general: In qHTS, concentration-response curves come from the screen itself.
Experiment [2] in a line: qHTS assay to test for compound auto fluorescence at 460 nm (blue) in HEK293 cell free culture (AID 720681). The procedure, abridged: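 Test compounds were pinned into cell-free culture medium (DMEM with 10% FBS) and fluorescence was read directly at Ex/Em 405/460 nm. Signals were expressed as fluorescence equivalents of triamterene, with DMSO vehicle as control.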
A short description of experiment [3]: qHTS assay to test for compound auto fluorescence at 535 nm (green) in HEK293 cell free culture (AID 720682). The procedure, abridged:
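Green-label autofluorescence (485 nm excitation, 535 nm emission) measured on compound added to cell-free culture medium (DMEM, 10% FBS). Output is expressed relative to fluorescein.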

Experiment [4] can be described thus: qHTS assay to test for compound auto fluorescence at 590 nm (red) in HEK293 cell free culture (AID 720683). The procedure, abridged: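 Tox21 10K library compounds were pinned into cell-free DMEM with 10% FBS and fluorescence was read at excitation 540 nm. Activity is expressed as Rose Bengal sodium equivalency.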
Experiment [5] in a line: qHTS assay to test for compound auto fluorescence at 590 nm (red) in HepG2 cell free culture (AID 720684). In short, it runs like this:
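Ex 540 / Em 590 nm read of compound in cell-free MEM (10% FBS). Rose Bengal sodium reference.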

Experiment [6] is described as follows: qHTS assay to test for compound auto fluorescence at 460 nm (blue) in HepG2 cell free culture (AID 720685). In short, it runs like this:
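Cell-free plates of MEM plus 10% FBS received 23 nL compound or DMSO vehicle; blue-channel (405/460 nm) intensity scored against triamterene as reference fluorophore.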

A short description of experiment [7]: qHTS assay to test for compound auto fluorescence at 535 nm (green) in HepG2 cell free culture (AID 720686).
Experiment [8] in a line: qHTS assay to test for compound auto fluorescence at 460 nm (blue) in HepG2 cells (AID 720687). The procedure, abridged:
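Cells (2,000/well in MEM with 10% FBS) attached overnight at 37 C, then were exposed to compound or DMSO for 1 hr at 37 C, 5% CO2. Fluorescence read at Ex/Em 405/460 nm, expressed as triamterene-equivalent signal.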

Experiment [9] addresses Glucocorticoid receptor (Homo sapiens) (UniProt P04150). The experiment is described as follows: qHTS assay to identify small molecule agonists of the glucocorticoid receptor (GR) signaling pathway (AID 720691; active means well fitted activation curve with a large enough effect in the signal ratio in the repeat runs, not every such curve was filed as active; the % refers to the signal ratio). Particulars: GR-bla HeLa, beta-lactamase reporter ratio, 18 h; activation: at 62.4 µM (top of the series). In short, it runs like this: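 Cells: GR-bla HeLa, endogenous GR with stably integrated GRE-beta-lactamase reporter. Treatment 18 h, 37 C, compounds delivered in DMSO. Detection via LiveBLAzer B/G FRET substrate, 2 h RT, fluorescence intensity.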

Experiment [10] in a line: qHTS assay to identify small molecule antagonists of the glucocorticoid receptor (GR) signaling pathway - cell viability counter screen (AID 720693). Further: nearly all actives have a fitted effect of over 55% in size.
Experiment [11] in a line: qHTS assay for identifying genotoxic compounds that show differential cytotoxicity against isogenic chicken DT40 cell lines with known DNA damage response pathways - Rev3 mutant cell line (AID 743014). Further: nearly all actives have a fitted effect of over 55% in size. Further: potency means the concentration at half of the fitted maximal effect.
A short description of experiment [12]: qHTS assay for identifying genotoxic compounds that show differential cytotoxicity against isogenic chicken DT40 cell lines with known DNA damage response pathways - Rad54/Ku70 mutant cell line (AID 743015). Further: nearly all actives have a fitted effect of over 60% in size. Further: potency means the concentration at half of the fitted maximal effect.
The nature of experiment [13]: qHTS assay to identify small molecule antagonists of the androgen receptor (AR) signaling pathway using the MDA cell line - cell viability counter screen (AID 743041; further: nearly all actives have a fitted effect of over 45% in size; further: potency means the concentration at half of the fitted maximal effect). In short, it runs like this: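 In this qHTS counter assay, fluorescence intensity after CellTiter-Fluor addition indicated viability of MDA-kb2 AR-luc cells given compounds and R1881 for 16 h at 37C.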

For experiment [14], the target named is Glucocorticoid receptor (Homo sapiens) (UniProt P04150). Nature of the experiment: qHTS assay to identify small molecule antagonists of the glucocorticoid receptor (GR) signaling pathway (AID 720692; active means well fitted inhibition curve with a large enough effect in the signal ratio in the repeat runs, not every such curve was filed as active; the % refers to the signal ratio). In short, it runs like this:
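Quantitative HTS in antagonist format: HeLa cells expressing endogenous GR and a stably integrated GRE-bla reporter, stimulated with 5 nM dexamethasone (final) alongside test compounds for 18 h.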

Experiment [15] in a line: qHTS assay for identifying genotoxic compounds that show differential cytotoxicity against isogenic chicken DT40 cell lines with known DNA damage response pathways - wild type cell line (AID 743012). Further: nearly all actives have a fitted effect of over 60% in size. The procedure, abridged:
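Luminescent ATP viability signal (CellTiter-Glo, 30 min RT) recorded after wild type DT40 cells were incubated with compounds for 40 h at 37 C/5% CO2.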

Experiment [16] is described as follows: qHTS assay to identify small molecule antagonists of the androgen receptor (AR) signaling pathway - cell viability counter screen (AID 743033; further: nearly all actives have a fitted effect of over 45% in size).
In experiment [17] the target is Androgen receptor (Homo sapiens) (UniProt P10275). The experiment is described as follows: qHTS assay to identify small molecule antagonists of the androgen receptor (AR) signaling pathway (AID 743035; active means well fitted inhibition curve with a large enough effect in the signal ratio in the repeat runs, not every such curve was filed as active; the % refers to the signal ratio). In short, it runs like this: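 Quantitative HTS of the Tox21 10K library used HEK293 AR-UAS-bla cells stimulated with R1881 alongside compound for 16 h at 37C, followed by beta-lactamase FRET detection (LiveBLAzer B/G, 2 h, RT).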

Experiment [18] shares this target. Nature of the experiment: qHTS assay to identify small molecule agonists of the androgen receptor (AR) signaling pathway (AID 743036; active means well fitted activation curve with a large enough effect in the signal ratio in the repeat runs, with a control signal flat, not every such curve was filed as active; the % refers to the signal ratio). In short, it runs like this:
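AR-UAS-bla HEK293 cells, plated 4 h before dosing, were treated with compound for 16 h at 37C. beta-Lactamase reporter read after 2 h with LiveBLAzer B/G FRET substrate at room temperature.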

The target is the same in experiment [19]. Nature of the experiment: qHTS assay to identify small molecule agonists of the androgen receptor (AR) signaling pathway using the MDA cell line (AID 743040; further: nearly all actives have a fitted effect of over 20% in size). In short, it runs like this:
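Cell-based luciferase reporter: MDA-kb2, MMTV promoter (AR + GR response elements). 16 h compound exposure at 37C; ONE-Glo, 30 min RT, luminescence.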

Experiment [20] shares this target. The experiment is described as follows: qHTS assay to identify small molecule antagonists of the androgen receptor (AR) signaling pathway using the MDA cell line (AID 743042; further: nearly all actives have a fitted effect of over 55% in size). The procedure, abridged: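 MDA-kb2 cells (human breast carcinoma, stably carrying an MMTV-luciferase reporter responsive to AR and GR) were plated at 3,000 cells/well and preincubated 5 hr at 37C, then given compound plus R1881 agonist for 16 h. ONE-Glo luminescence was read.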
On the % scale 0 is the no-effect control and ±100 the full control effect.

Sequence of Androgen receptor (Homo sapiens) (P10275 whole entry, looked up): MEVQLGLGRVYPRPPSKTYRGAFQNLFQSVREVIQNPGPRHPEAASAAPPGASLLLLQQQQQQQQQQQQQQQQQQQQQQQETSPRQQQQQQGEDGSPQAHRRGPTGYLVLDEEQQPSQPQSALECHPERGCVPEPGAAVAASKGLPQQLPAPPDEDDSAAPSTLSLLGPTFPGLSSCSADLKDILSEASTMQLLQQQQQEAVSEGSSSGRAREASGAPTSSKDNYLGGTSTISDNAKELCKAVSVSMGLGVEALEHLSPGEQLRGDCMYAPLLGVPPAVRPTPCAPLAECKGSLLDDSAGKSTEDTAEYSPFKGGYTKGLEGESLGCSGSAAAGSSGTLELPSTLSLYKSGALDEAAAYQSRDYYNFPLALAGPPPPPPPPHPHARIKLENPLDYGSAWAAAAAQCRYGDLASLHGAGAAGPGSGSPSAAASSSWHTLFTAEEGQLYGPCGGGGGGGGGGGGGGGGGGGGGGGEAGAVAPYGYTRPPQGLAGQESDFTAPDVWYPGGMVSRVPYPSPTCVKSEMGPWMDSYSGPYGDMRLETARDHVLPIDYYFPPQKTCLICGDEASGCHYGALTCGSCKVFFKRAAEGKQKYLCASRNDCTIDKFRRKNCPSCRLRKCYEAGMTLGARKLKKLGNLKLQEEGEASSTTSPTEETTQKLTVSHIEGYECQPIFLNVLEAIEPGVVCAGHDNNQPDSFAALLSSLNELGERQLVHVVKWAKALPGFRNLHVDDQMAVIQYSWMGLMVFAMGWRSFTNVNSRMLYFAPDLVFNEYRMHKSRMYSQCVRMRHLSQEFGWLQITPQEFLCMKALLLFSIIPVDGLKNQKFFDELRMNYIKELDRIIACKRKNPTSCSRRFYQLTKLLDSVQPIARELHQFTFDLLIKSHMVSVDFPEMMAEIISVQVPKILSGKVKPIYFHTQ
Sequence of Glucocorticoid receptor (Homo sapiens) (P04150 whole entry, looked up): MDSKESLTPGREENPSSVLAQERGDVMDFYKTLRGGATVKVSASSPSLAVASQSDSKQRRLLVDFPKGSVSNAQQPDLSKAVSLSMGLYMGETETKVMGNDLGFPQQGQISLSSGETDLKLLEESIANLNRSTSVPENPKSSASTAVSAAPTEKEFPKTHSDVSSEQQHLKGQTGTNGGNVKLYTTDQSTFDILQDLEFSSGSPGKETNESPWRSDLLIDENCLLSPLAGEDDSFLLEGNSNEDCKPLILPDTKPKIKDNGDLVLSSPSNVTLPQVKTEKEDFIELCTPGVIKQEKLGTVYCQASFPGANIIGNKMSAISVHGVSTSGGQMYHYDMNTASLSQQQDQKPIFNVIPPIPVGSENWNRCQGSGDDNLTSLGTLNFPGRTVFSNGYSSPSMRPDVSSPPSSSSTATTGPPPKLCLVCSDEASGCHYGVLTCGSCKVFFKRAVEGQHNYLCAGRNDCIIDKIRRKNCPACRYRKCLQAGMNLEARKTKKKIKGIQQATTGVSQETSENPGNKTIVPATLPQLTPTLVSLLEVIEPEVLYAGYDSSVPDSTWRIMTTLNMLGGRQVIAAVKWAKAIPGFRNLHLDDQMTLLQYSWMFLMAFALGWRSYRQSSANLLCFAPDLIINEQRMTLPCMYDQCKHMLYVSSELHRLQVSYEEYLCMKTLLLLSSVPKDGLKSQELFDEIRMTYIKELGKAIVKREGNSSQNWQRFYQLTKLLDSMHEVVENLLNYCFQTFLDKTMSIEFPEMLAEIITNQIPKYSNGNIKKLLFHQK

Take `CCCCOc1ccc(C(=O)CCN2CCCCC2)cc1`: the fluorescence, % of fluorescein in [1] is 0.0036% [at 18.6 µM]. Moreover, the fluorescence, % of fluorescent control was 0.0618% [at 18.6 µM] in experiment [2], -0.0248% [at 18.6 µM] in experiment [4], 0.0259% [at 18.6 µM] in [6] and -0.165% [at 18.6 µM] in [8]. In experiment [3], the activity change is -0.0432% [at 18.6 µM, stronger effect = higher value]. Besides, the fluorescence, % of Rose Bengal in [5] is -0.355% [at 18.6 µM]. In addition, the fluorescence, % of fluorescein control in [7] was 0.0663% [at 18.6 µM]. For the same molecule, the Potency entry in [9] and in experiment [10] was “inactive” throughout. Further, the results for the Potency in experiment [11], in [12] and in experiment [13] were 1.27 µM (active), 1.01 µM (active) and 10.6 µM (active), respectively.
Turning to `CCCCCCCCCCCCCCCC`, the Potency result in experiment [1], in [2], in [3], in experiment [4], in experiment [5] and in [6] was “inactive” throughout. The Potency result in experiment [7], in experiment [8], in [9], in [14], in [10] and in experiment [15] was “inactive” each time. In addition, the Potency entry in experiment [11], in experiment [12], in experiment [16] and in experiment [13] was “inactive” each time.
Turning to `NCCCC(O)(P(=O)(O)O)P(=O)(O)O`, the Potency result in experiment [1], in experiment [2], in experiment [3], in experiment [4], in [5] and in [6] was “inactive” throughout. Further, the Potency result in experiment [7], in experiment [8], in experiment [9], in experiment [14], in [10] and in experiment [16] was “inactive” in each case. In addition, in experiment [13], the Potency entry is “inactive”.
Take `CC(C(O)c1ccccc1)N(C)CCOC(c1ccccc1)c1ccccc1` (configuration not stated): the Potency result in experiment [1], in [2], in experiment [3], in experiment [4], in [5] and in experiment [6] was “inactive” each time. Further, the Potency result in [7], in experiment [8], in [9] and in experiment [10] was “inactive” throughout. Also, the Potency in [11] was 8.41 µM (active); in experiment [12], 9.44 µM (active); in experiment [13] it was 26.6 µM (active).
`Nc1ncnc2c1ncn2[C@@H]1O[C@H](COP(=O)(O)O)[C@@H](O)[C@H]1O`: the Potency result in experiment [1], in [2], in [3], in experiment [4], in experiment [5] and in experiment [6] was “inactive” throughout. The Potency result in experiment [7], in experiment [8], in experiment [9], in [10], in experiment [15] and in experiment [12] was “inactive” each time. The Potency result in [16] and in experiment [13] was “inactive” each time.
For the molecule `Cc1cn[nH]c1`, the Potency result in experiment [1], in experiment [2], in experiment [3], in [4], in [5] and in experiment [6] was “inactive” each time. Moreover, the Potency entry in [7], in experiment [8], in [9], in experiment [14], in experiment [10] and in [15] was “inactive” in each case. The Potency entry in experiment [11], in [12], in [16], in experiment [17], in experiment [19] and in experiment [13] was “inactive” in each case. Moreover, the Potency entry in experiment [20] was “inactive”. Besides, the outcome in experiment [18] was inactive.
On to `CN1[C@@H]2CC[C@@H]1CC(OC(=O)C(CO)c1ccccc1)C2` (some centres not stated), for which the Potency entry in experiment [1], in experiment [2], in experiment [3], in experiment [4], in [5] and in experiment [6] was “inactive” in each case. Also, the Potency entry in experiment [7], in [8], in experiment [9], in experiment [14], in experiment [10] and in [16] was “inactive” each time. The Potency result in experiment [13] is “inactive”.
